The values that follow come from PubChem BioAssay (NCATS).

Records with an inconclusive call do not appear. A call without a number means that no potency is given here. The source made the active and inactive calls. The call rests on the fitted dose curve; in most records, active means well fitted curve in the direction sought with a large enough effect in the main read-out, with a control signal flat (not every such curve was filed as active); inconclusive means small, poorly fitted or top-dose-only effect, or effect the other way, or a change in a side signal; inactive means no such curve, though single readings can be large or run the other way.
Potency means the concentration at half of the fitted maximal effect.

The nature of this test: qHTS Validation Assay to Find Inhibitors of Chronic Active B-Cell Receptor Signaling (AID 485345). The following applies: ABC-DLBCL cells, chronic BCR signaling reporter, CBG luciferase; series mostly up to 46.1 µM. The source says:
NIH Molecular Libraries Probe Production Network [MLPCN]
NIH Chemical Genomics Center [NCGC]
PI Name: Dr. R. Eric Davis
Diffuse large B-cell lymphoma (DLBCL) is the most common category of non-Hodgkin lymphoma, with ~20,000 new cases per year in the United States. DLBCL should be regarded as a collection of different neoplasms. Microarray gene expression analysis has defined two principal types of DLBCL, named for their similarity to normal B cell stages or activation states: a germinal center B-cell (GCB) type, and an activated B-cell (ABC) type. In ABC-DLBCL, a constitutive high-level activity of the NF-kappaB family of transcription factors has been observed (1) and NF-kappaB target genes are more highly expressed in ABC primary tumors than in GCB tumors. Functional studies have shown a constitutive high-level activity of the IkappaB (inhibitor of kappa-B) kinase (IKK) complex. […] Further analysis of DLBCL primary tumors for NF-kappaB target gene expression imply that although CARD11 is required for constitutive IKK activity in all ABC-DLBCL lines, mutations in CARD11 may be the root cause of IKK activation only in lines or tumors with such mutations. In other words, CARD11 mutations may explain NF-kappaB activation in only 10% of ABC-DLBCL cases. […] This process has been termed 'chronic active BCR signaling' (CABS).
The goal of this screen is to find small-molecule inhibitors of the CABS pathway found in ABC-DLBCL lines using a cell-based assay that measures IkappaBalpa stability, which has already been extensively validated in the OCI-Ly3 line (PubChem AID:445; REF: 4).
A cell-sensor assay for I-kappa-B-alpha stabilization has been developed. The assay uses green (CBG68) and red (CBR) emitting beetle luciferases [Chroma-GloTM developed by Promega Corp.] where the green luciferase is fused to IkappaBalpha and the red luciferase is present in its native state. Both luciferase genes are stably present in the TMD8 human ABC DLBCL cell line, but their expression is under the control of tetracycline-inducible promoters. Following the addition of doxycycline to induce expression of the luciferases, the green luminescence in control cultures rises only slowly because the CBG fusion partner IkappaBalpha is targeted by IKK activity for rapid degradation. In contrast, green luminescence rises rapidly in the presence of proteasome inhibitors or IKK inhibitors. The rise in red luminescence of CBR is not affected by proteasome or IKK inhibitors, and serves as normalization for cell number and nonspecific effects. Compounds were screened as a concentration-titration series that ranged from 46 uM to 3 nM.
NCGC Assay Protocol Summary:
Cells were seeded in 1536-well plates at 5000 cells/4uL in IMDM medium containing 0.5% FBS, w/o phenol red, 1% penicillin/streptomycin. Then, 23 nL of compounds or DMSO were delivered to each well using a pin tool. One uL 20ng/ml doxycycline was then dispensed into white solid 1536-well plates and the plates were incubated at 37C/5% C02 in a cell incubator for 4 hrs. Then 4 uL luminescent substrate mix (in-house prepared: 150 mM Tris-Cl, pH 7.6, 3 mM MgCl2, 1% Triton X-100, 5 mM DTT, 0.2 mM CoA, 0.15 mM ATP, 5 mM D-luciferin, final concentrations) was added to each well. The plate was incubated at r.t. for 10-15 min. The plates were measured on a ViewLux plate reader for green luminescence (540/20 nm filter) and red luminescence (618/8 nm filter). The green and red luminescent signals were corrected for red and green luminescence filter overlap using previously determined filter calibration constants (determined using the procedure outlined in the Promega Technical Manual; REF 4). The %Activity was determined from the ratio of corrected green/red luminescent values. MG132 were used as control. Green luminescent and ratio %Activity was determined by normalizing to the difference in signal between basal cells (0% Activity) and cells incubated with 10 uM of the proteasome inhibitor MG-132 (100% Activity). […]
(qHTS replaces the single test concentration by a dilution series.)
Turning to `Nc1ccn([C@@H]2O[C@H](CO)[C@@H](O)C2O)c(=O)n1` (some centres not stated), the Potency entry is “inactive”.
Turning to `O=c1c(O)c(-c2ccc(O)cc2O)oc2cc(O)cc(O)c12`, the Potency entry was “inactive”.
In the case of `OC(CN1CCN(c2cccc(Cl)c2)CC1)C(c1ccccc1)c1ccccc1` (configuration not stated), the Potency result was “inactive”.
Regarding `CC(=O)O[C@H]1C(=O)[C@@]2(C)C([C@H](OC(=O)c3ccccc3)[C@]3(O)C[C@H](OC(=O)[C@H](O)[C@@H](NC(=O)c4ccccc4)c4ccccc4)C(C)=C1C3(C)C)[C@]1(OC(C)=O)CO[C@@H]1C[C@@H]2O` (some centres not stated), the Potency entry is “inactive”.
The same measure for `O=c1c(O)c(-c2cc(O)c(O)c(O)c2)oc2cc(O)cc(O)c12`: “inactive”.
Take `COc1ccccc1N1CCN(CCN(C(=O)C2CCCCC2)c2ccccn2)CC1`: the Potency entry is “inactive”.
With `CC1(C)NC(=O)N(c2ccc([N+](=O)[O-])c(C(F)(F)F)c2)C1=O`, the Potency result was “inactive”.
Regarding `NNc1nncc2ccccc12`, the Potency result is “inactive”.
As to `NCCCCNCCCN`, the Potency entry was “inactive”.
In the case of `O=C(c1ccccc1)c1ccc2n1CCC2C(=O)O` (configuration not stated), the Potency entry is “inactive”.
As for `CN(C)CCCC1(c2ccc(F)cc2)OCc2cc(C#N)ccc21` (configuration not stated), the Potency entry was “inactive”.
Take `Oc1ccc2ccccc2c1SSc1c(O)ccc2ccccc12`: the Potency entry is “inactive”.
`COc1ccc2cc([C@H](C)C(=O)O)ccc2c1`: the Potency entry was “inactive”.
The same measure for `Cc1c(OCC(F)(F)F)ccnc1CS(=O)c1nc2ccccc2[nH]1` (configuration not stated): “inactive”; for `O=C(CCc1ccc(O)cc1)c1c(O)cc(O)cc1O`: “inactive”.
Turning to `O=C1c2c(O)cc(O)cc2OC(c2ccc(O)c(O)c2)C1O` (configuration not stated), the Potency result is “inactive”.
As for `Cc1cccc(C#Cc2ccccc2)n1`, the Potency result was “inactive”.
The same measure for `O=c1cc(N2CCOCC2)oc2c(-c3ccccc3)cccc12`: 2590 nM (active); for `O=C1NC(=O)C(c2ccccc2[N+](=O)[O-])=C1Nc1ccc(O)c(Cl)c1`: “inactive”; for `CNC[C@H](O)c1ccc(O)c(O)c1`: “inactive”.
As to `C[C@@H](N)C1CCC(C(=O)Nc2ccncc2)CC1` (some centres not stated), the Potency entry was “inactive”.
For `O=c1ccc2ccc(O)c(O)c2o1` the value was “inactive”.
